Results as given in publication PMC7862700, “An all-to-all approach to the identification of sequence-specific readers for epigenetic DNA modifications on cytosine”.

How the values were obtained:
Test in all cases: DAPPL (digital affinity profiling via proximity ligation, sequencing); 10 mM Tris-HCl pH 7.5, 50 mM NaCl, 1 mM DTT, 4% glycerol, room temperature, 30 min; GST-TFs on glutathione beads, 16-mer random dsDNA library, 0.1% formaldehyde crosslink after washing; high values mean tight binding
Conditions in all cases: protein: recombinant; tags: N-terminal GST; dsDNA, one strand shown
[1] = molecular target: T1, FEV (Homo sapiens, UniProt Q99581 1-238)
T1 sequence: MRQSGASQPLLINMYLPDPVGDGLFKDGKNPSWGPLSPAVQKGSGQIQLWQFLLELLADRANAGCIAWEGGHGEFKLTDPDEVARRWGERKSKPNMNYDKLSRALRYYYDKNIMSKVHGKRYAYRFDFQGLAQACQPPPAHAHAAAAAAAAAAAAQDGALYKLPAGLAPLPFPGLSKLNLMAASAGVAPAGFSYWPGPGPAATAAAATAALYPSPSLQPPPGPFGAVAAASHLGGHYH
Method in brief: (§1)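 Sequencing on an Illumina NextSeq500 followed washing, crosslinking with 0.1% formaldehyde, proximity ligation (BsaI/T4 ligase, 1 h, 37 °C) and PCR amplification of pools that had been incubated for 30 min at room temperature with 200 nmole of a random double-stranded 16-mer DNA library in Tris/NaCl/DTT/glycerol buffer. Each pool held DNA-barcoded human transcription factors, expressed in yeast as GST fusions and captured on glutathione beads, plus a tag-only sample. Binding signal is a hexamer's read frequency for a factor divided by its frequency in the tag-only sample.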

[2] = molecular target: ETV5 (Homo sapiens, UniProt P41161 1-510)
ETV5, sequence (P41161 whole entry): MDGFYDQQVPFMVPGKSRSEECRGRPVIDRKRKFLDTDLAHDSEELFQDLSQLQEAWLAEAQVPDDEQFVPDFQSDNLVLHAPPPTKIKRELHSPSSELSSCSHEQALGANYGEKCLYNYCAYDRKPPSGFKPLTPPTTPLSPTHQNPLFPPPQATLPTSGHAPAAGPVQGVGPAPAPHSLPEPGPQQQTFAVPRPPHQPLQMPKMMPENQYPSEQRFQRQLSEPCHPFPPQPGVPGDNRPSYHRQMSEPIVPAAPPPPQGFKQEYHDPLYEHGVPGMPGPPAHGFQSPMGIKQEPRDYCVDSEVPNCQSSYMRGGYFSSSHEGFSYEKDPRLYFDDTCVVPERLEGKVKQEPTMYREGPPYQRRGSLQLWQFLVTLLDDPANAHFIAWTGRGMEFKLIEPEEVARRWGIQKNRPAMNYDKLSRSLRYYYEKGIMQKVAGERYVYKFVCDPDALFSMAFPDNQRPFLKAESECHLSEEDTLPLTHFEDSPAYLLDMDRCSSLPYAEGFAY
Method in brief: as §1

[3] = molecular target: T2, SPIC (Homo sapiens, UniProt Q8N5J4 1-248)
T2 sequence: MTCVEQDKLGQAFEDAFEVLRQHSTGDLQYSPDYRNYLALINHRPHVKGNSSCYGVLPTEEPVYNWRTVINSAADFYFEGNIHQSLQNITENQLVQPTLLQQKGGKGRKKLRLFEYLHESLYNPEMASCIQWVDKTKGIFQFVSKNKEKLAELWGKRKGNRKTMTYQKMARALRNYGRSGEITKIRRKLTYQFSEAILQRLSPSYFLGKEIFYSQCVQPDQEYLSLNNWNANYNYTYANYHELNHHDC
Method in brief: as §1

[4] = molecular target: ELF4 (Homo sapiens, UniProt Q99607 1-663)
ELF4, sequence (Q99607 whole entry): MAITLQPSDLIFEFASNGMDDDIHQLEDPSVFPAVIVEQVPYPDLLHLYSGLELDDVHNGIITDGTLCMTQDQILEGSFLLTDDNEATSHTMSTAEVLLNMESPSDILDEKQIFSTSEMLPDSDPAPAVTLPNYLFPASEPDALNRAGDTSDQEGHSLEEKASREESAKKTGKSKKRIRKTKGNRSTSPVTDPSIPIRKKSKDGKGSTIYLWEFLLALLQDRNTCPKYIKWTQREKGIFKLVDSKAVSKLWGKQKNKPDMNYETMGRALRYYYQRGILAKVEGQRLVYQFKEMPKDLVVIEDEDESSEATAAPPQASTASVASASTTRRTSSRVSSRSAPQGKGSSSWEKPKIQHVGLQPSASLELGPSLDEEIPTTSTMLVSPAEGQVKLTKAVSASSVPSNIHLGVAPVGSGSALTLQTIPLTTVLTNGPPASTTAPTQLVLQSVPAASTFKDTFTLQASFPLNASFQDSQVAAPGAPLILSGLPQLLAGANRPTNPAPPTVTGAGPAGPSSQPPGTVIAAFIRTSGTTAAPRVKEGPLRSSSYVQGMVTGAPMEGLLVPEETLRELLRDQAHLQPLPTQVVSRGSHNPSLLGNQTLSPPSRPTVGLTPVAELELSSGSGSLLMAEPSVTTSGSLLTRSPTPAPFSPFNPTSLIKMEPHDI
Method in brief: as §1

[5] = molecular target: T3, ELK4 (Homo sapiens, UniProt P28324-2 1-405)
T3 sequence: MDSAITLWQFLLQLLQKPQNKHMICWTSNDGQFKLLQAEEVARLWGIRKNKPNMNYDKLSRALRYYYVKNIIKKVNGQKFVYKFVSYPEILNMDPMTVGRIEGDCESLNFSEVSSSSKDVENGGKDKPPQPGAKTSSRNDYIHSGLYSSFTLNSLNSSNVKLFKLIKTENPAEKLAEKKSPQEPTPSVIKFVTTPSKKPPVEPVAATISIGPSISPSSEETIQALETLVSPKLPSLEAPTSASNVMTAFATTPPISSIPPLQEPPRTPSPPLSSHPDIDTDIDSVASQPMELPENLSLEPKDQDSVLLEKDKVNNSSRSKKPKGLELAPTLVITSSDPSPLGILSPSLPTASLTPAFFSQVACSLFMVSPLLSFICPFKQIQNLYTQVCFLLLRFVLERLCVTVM
Method in brief: as §1

[6] = molecular target: T4, ETV2 (Homo sapiens, UniProt O00321 1-342)
T4 sequence: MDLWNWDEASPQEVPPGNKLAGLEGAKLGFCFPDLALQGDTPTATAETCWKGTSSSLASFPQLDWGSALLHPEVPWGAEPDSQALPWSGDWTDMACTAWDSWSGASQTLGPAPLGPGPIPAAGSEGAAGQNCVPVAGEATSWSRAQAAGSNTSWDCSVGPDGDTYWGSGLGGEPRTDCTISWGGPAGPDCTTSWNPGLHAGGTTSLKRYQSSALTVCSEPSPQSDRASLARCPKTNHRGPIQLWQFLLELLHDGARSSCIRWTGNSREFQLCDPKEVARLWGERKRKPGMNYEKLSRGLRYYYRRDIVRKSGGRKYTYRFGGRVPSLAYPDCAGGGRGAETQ
Method in brief: as §1

[7] = molecular target: T5, ELF3 (Homo sapiens, UniProt P78545 1-371)
T5 sequence: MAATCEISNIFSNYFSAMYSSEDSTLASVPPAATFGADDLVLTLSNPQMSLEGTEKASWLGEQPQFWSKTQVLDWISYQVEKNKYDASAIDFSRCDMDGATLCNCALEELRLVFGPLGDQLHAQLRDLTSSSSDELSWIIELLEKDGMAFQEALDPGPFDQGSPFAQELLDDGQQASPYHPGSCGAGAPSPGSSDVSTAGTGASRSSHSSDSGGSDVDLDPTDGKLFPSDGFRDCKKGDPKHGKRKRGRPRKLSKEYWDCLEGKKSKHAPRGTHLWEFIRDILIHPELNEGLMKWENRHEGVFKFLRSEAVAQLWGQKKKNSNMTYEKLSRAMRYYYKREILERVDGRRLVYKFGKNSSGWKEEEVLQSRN
Method in brief: as §1

[8] = molecular target: ETV1 (Homo sapiens, UniProt P50549 1-477)
ETV1, sequence (P50549 whole entry): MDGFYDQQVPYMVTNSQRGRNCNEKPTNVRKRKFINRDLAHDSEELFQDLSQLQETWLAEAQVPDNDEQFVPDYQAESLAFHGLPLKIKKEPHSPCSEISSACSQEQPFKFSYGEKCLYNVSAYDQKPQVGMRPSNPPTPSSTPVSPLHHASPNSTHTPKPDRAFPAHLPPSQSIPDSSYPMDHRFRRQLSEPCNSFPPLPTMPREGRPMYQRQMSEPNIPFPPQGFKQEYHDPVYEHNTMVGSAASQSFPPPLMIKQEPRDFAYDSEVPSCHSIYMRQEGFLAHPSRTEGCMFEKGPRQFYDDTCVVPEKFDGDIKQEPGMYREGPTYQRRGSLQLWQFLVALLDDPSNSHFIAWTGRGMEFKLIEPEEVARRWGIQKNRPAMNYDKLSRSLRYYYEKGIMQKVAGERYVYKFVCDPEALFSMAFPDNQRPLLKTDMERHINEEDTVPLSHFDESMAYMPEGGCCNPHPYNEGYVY
Method in brief: as §1

[9] = molecular target: T6, ERF (Homo sapiens, UniProt P50548 1-548)
T6 sequence: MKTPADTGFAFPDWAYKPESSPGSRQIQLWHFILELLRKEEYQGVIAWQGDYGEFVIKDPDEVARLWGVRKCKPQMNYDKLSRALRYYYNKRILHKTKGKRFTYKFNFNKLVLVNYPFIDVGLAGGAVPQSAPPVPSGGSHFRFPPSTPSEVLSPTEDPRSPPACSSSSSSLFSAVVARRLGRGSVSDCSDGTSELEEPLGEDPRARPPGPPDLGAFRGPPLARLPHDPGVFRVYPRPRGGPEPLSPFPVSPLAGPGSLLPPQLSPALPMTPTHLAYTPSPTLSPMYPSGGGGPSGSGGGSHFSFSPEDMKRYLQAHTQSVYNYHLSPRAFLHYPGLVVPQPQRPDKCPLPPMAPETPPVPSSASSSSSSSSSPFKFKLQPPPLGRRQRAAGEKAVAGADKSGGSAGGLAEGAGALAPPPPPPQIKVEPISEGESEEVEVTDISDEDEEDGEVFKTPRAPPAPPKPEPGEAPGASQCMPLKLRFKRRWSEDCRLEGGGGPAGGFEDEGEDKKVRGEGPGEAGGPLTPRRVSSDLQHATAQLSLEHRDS
Method in brief: as §1

[10] = molecular target: T7, ETV3L (Homo sapiens, UniProt Q6ZN32 1-361)
T7 sequence: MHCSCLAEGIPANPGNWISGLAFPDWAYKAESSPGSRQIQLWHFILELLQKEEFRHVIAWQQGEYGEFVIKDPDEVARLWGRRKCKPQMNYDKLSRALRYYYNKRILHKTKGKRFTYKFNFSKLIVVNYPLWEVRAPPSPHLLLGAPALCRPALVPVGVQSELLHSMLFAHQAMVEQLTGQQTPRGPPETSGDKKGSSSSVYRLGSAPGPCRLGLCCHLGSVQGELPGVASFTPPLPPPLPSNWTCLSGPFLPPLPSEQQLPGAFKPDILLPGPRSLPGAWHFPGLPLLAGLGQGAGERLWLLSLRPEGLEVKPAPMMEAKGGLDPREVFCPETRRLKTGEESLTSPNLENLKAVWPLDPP
Method in brief: as §1

[11] = molecular target: T8, ETS2 (Homo sapiens, UniProt P15036 1-469)
T8 sequence: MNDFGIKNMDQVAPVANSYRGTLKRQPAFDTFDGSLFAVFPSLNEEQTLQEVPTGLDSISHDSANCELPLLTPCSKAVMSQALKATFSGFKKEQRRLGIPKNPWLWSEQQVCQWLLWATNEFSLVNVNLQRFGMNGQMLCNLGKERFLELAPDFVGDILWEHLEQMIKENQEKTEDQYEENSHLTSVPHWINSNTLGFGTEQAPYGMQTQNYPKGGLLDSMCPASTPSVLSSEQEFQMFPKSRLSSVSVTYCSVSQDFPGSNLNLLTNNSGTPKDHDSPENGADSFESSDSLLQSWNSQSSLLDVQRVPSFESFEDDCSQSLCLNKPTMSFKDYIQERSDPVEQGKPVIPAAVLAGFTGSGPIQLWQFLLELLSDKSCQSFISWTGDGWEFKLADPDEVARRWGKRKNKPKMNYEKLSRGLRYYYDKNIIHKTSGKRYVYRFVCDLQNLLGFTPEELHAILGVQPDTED
Method in brief: as §1

[12] = molecular target: T9, SPDEF (Homo sapiens, UniProt O95238 1-335)
T9 sequence: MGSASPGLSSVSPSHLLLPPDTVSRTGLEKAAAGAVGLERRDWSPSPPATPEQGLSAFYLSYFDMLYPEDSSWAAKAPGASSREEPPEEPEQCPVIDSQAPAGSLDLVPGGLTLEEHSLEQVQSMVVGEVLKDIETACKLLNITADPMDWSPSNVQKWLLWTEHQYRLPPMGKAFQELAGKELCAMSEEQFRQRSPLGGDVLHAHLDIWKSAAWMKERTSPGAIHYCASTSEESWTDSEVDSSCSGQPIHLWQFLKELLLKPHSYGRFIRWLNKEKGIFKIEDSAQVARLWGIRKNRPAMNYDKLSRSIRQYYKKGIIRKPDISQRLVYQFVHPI
Method in brief: as §1

[13] = molecular target: T10, ETV7 (Homo sapiens, UniProt Q9Y603 1-341)
T10 sequence: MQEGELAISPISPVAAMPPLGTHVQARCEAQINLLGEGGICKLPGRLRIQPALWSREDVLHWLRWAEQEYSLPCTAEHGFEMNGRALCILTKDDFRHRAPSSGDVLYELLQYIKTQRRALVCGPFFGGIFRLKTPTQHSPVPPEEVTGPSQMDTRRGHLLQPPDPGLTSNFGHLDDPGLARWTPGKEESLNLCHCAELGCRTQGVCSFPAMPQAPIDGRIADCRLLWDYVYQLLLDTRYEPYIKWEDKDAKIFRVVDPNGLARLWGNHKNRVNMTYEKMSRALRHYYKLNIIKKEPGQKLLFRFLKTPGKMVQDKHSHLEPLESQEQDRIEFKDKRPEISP
Method in brief: as §1

[14] = molecular target: T11, ELF5 (Homo sapiens, UniProt Q9UKW6-2 1-255)
T11 sequence: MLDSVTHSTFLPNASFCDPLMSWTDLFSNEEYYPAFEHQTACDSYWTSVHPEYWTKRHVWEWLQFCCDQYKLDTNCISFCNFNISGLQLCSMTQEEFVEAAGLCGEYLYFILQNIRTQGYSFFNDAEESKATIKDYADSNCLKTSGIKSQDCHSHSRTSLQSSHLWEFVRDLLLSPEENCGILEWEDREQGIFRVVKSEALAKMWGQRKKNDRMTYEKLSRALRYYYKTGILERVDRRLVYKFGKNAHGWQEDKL
Method in brief: as §1

[15] = molecular target: T12, ETV3 (Homo sapiens, UniProt P41162-2 1-143)
T12 sequence: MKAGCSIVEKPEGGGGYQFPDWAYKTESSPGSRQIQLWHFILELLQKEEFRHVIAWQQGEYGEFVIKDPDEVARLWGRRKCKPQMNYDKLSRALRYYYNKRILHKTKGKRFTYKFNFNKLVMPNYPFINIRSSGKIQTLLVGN
Method in brief: as §1

[16] = molecular target: ETV6 (Homo sapiens, UniProt P41212 1-452)
ETV6, sequence (P41212 whole entry): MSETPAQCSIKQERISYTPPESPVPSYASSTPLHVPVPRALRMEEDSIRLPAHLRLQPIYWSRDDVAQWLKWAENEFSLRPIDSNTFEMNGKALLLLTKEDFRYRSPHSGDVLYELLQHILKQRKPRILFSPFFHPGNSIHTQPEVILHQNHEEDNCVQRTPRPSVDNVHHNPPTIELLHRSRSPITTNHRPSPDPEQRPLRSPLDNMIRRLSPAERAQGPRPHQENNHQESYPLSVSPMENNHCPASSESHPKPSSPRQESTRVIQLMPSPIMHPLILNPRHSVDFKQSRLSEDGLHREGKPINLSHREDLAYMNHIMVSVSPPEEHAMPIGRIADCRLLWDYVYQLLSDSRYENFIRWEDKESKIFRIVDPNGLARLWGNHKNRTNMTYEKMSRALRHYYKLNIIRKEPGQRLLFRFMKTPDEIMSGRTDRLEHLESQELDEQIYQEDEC
Method in brief: as §1

Row | Sequence | binding signal [1] | binding signal [2] | binding signal [3] | binding signal [4] | binding signal [5] | binding signal [6] | binding signal [7] | binding signal [8] | binding signal [9] | binding signal [10] | binding signal [11] | binding signal [12] | binding signal [13] | binding signal [14] | binding signal [15] | binding signal [16]
1 | GTTCAT | 1.1 fold enrichment (6-mer frequency, TF over GST control) | 1.16 fold enrichment (6-mer frequency, TF over GST control) | 1.15 fold enrichment (6-mer frequency, TF over GST control) | 1.18 fold enrichment (6-mer frequency, TF over GST control) | 1.2 fold enrichment (6-mer frequency, TF over GST control) | 1.01 fold enrichment (6-mer frequency, TF over GST control) | 1.04 fold enrichment (6-mer frequency, TF over GST control) | 1.12 fold enrichment (6-mer frequency, TF over GST control) | 1.11 fold enrichment (6-mer frequency, TF over GST control) | 1.16 fold enrichment (6-mer frequency, TF over GST control) | 1.16 fold enrichment (6-mer frequency, TF over GST control) | 1.18 fold enrichment (6-mer frequency, TF over GST control) | 1.05 fold enrichment (6-mer frequency, TF over GST control) | 1.1 fold enrichment (6-mer frequency, TF over GST control) | 1.1 fold enrichment (6-mer frequency, TF over GST control) | 1.17 fold enrichment (6-mer frequency, TF over GST control)
2 | CGACCG | 1.6 fold enrichment (6-mer frequency, TF over GST control) | 1.19 fold enrichment (6-mer frequency, TF over GST control) | 1.09 fold enrichment (6-mer frequency, TF over GST control) | 1.28 fold enrichment (6-mer frequency, TF over GST control) | 1.17 fold enrichment (6-mer frequency, TF over GST control) | 1.35 fold enrichment (6-mer frequency, TF over GST control) | 1.27 fold enrichment (6-mer frequency, TF over GST control) | 1.26 fold enrichment (6-mer frequency, TF over GST control) | 1.17 fold enrichment (6-mer frequency, TF over GST control) | 1.28 fold enrichment (6-mer frequency, TF over GST control) | 1.22 fold enrichment (6-mer frequency, TF over GST control) | 1.22 fold enrichment (6-mer frequency, TF over GST control) | 1.13 fold enrichment (6-mer frequency, TF over GST control) | 1.12 fold enrichment (6-mer frequency, TF over GST control) | 1.12 fold enrichment (6-mer frequency, TF over GST control) | 1.18 fold enrichment (6-mer frequency, TF over GST control)
